# Article PMC7862700, “An all-to-all approach to the identification of sequence-specific readers for epigenetic DNA modifications on cytosine”
# Assays:
# Assay in all cases: DAPPL (digital affinity profiling via proximity ligation, sequencing); 10 mM Tris-HCl pH 7.5, 50 mM NaCl, 1 mM DTT, 4% glycerol, room temperature, 30 min; GST-TFs on glutathione beads, 16-mer random dsDNA library, 0.1% formaldehyde crosslink after washing; high values mean tight binding
# [1] = target: T1, FEV (Homo sapiens, UniProt Q99581 1-238); conditions: protein: recombinant; tags: N-terminal GST; dsDNA, one strand shown
# T1 sequence: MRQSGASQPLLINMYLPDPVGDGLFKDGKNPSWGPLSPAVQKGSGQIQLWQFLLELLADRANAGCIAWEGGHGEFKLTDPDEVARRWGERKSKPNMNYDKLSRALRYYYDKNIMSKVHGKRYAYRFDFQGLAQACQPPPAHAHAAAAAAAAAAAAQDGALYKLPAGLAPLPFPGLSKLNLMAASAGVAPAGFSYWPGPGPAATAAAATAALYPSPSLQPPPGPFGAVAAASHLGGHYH
# Summary of the method: (§1)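 In yeast, human transcription factors were expressed with a GST fusion, then pulled down on glutathione beads and given DNA barcodes. Pooled with a tag-only sample, they were exposed to 200 nmole of a 16-mer random double-stranded DNA library (Tris/NaCl/DTT/glycerol buffer, room temperature, 30 min), washed, crosslinked with 0.1% formaldehyde, proximity-ligated using BsaI/T4 ligase for 1 h at 37 °C, PCR-amplified and read on an Illumina NextSeq500. Each hexamer's frequency of reads for a factor, divided by the matching frequency for the tag-only sample, gives the binding signal.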
# [2] = target: ETV5 (Homo sapiens, UniProt P41161 1-510); conditions: protein: recombinant; tags: N-terminal GST; dsDNA, one strand shown
# Sequence of ETV5 (P41161 whole entry): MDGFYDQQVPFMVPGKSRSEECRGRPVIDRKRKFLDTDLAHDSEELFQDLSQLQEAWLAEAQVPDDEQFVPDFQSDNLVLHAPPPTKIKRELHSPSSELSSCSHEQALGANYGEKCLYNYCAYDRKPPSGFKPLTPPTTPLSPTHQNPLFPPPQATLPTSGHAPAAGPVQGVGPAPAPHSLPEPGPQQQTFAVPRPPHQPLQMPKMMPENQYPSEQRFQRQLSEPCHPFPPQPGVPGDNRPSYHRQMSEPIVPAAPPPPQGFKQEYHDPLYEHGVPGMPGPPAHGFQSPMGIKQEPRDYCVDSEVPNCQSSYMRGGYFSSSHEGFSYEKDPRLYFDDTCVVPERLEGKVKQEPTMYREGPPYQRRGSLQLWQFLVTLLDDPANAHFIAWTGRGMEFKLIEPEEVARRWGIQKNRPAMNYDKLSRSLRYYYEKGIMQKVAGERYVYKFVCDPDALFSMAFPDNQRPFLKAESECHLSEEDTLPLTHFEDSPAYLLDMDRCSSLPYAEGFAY
# Summary of the method: as §1
# [3] = target: HSF1 (Homo sapiens, UniProt Q00613 1-529); conditions: protein: recombinant; tags: N-terminal GST; chain copies: 3; dsDNA, one strand shown
# Sequence of HSF1 (Q00613 whole entry): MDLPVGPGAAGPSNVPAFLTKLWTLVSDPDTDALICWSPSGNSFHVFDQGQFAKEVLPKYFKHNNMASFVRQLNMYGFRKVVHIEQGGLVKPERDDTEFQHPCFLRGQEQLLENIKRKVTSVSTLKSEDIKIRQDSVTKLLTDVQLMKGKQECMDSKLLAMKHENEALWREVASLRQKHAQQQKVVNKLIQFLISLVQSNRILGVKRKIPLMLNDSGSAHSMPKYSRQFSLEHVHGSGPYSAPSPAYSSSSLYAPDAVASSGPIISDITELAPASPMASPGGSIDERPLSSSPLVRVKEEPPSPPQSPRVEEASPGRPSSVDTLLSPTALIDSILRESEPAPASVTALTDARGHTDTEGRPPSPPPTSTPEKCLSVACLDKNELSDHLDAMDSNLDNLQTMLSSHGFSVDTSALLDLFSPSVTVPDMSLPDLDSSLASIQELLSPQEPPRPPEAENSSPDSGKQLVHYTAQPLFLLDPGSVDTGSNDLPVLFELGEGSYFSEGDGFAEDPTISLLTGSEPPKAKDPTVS
# Summary of the method: as §1
# [4] = target: T2, SPIC (Homo sapiens, UniProt Q8N5J4 1-248); conditions: protein: recombinant; tags: N-terminal GST; dsDNA, one strand shown
# T2 sequence: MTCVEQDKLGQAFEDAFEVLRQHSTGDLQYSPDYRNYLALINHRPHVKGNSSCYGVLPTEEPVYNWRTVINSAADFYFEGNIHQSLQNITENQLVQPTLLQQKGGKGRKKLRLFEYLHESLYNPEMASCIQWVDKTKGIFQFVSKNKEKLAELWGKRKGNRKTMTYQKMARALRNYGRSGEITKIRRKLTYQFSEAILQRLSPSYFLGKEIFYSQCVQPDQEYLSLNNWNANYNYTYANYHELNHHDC
# Summary of the method: as §1
# [5] = target: ELF4 (Homo sapiens, UniProt Q99607 1-663); conditions: protein: recombinant; tags: N-terminal GST; dsDNA, one strand shown
# Sequence of ELF4 (Q99607 whole entry): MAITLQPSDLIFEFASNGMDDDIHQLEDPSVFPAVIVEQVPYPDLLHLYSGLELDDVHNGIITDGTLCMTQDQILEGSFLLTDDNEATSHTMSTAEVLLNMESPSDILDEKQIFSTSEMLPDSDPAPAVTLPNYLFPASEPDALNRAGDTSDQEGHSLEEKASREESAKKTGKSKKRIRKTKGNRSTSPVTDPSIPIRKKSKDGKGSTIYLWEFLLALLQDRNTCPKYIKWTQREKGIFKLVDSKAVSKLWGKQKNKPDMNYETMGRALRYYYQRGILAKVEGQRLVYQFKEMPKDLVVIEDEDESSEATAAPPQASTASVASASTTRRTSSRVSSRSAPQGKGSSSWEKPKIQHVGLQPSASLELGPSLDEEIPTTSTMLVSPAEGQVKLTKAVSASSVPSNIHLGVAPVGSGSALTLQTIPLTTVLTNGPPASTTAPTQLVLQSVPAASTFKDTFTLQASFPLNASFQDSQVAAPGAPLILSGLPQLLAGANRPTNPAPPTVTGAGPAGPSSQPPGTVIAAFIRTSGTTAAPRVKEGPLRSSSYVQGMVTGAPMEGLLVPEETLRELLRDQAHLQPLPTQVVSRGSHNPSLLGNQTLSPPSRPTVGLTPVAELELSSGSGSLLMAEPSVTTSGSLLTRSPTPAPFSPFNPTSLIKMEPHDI
# Summary of the method: as §1
# [6] = target: T3, ELK4 (Homo sapiens, UniProt P28324-2 1-405); conditions: protein: recombinant; tags: N-terminal GST; dsDNA, one strand shown
# T3 sequence: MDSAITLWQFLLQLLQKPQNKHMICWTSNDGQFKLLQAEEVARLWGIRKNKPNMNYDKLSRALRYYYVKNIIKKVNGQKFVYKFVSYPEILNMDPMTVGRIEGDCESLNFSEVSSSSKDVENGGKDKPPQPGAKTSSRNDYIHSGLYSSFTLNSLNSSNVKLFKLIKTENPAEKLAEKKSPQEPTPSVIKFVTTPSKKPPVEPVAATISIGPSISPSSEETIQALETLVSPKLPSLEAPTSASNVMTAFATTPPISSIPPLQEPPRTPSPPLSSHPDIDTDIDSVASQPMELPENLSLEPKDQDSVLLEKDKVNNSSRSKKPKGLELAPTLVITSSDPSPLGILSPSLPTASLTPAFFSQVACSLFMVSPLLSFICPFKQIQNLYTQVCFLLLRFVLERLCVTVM
# Summary of the method: as §1
# [7] = target: T4, ETV2 (Homo sapiens, UniProt O00321 1-342); conditions: protein: recombinant; tags: N-terminal GST; dsDNA, one strand shown
# T4 sequence: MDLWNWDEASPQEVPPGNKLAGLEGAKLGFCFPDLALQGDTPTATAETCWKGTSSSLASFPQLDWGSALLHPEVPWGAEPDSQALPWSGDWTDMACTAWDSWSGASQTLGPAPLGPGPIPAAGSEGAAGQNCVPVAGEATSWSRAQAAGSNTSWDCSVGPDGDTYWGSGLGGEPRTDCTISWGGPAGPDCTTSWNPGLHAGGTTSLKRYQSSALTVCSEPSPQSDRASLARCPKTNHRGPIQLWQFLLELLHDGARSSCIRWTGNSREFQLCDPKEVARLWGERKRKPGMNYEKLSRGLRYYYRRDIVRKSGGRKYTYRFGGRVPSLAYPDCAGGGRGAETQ
# Summary of the method: as §1
# [8] = target: T5, ELF3 (Homo sapiens, UniProt P78545 1-371); conditions: protein: recombinant; tags: N-terminal GST; dsDNA, one strand shown
# T5 sequence: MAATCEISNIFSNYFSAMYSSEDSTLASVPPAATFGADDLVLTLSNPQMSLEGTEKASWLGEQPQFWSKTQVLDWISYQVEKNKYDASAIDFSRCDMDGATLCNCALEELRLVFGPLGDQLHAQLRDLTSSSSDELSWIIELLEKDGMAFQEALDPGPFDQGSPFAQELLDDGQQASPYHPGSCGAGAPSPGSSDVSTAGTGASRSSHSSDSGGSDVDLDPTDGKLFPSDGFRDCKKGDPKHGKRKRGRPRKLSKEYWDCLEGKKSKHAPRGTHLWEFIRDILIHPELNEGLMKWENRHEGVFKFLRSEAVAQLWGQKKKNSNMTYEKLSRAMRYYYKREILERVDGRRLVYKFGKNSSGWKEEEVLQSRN
# Summary of the method: as §1
# [9] = target: CRX (Homo sapiens, UniProt O43186 1-299); conditions: protein: recombinant; tags: N-terminal GST; dsDNA, one strand shown
# Sequence of CRX (O43186 whole entry): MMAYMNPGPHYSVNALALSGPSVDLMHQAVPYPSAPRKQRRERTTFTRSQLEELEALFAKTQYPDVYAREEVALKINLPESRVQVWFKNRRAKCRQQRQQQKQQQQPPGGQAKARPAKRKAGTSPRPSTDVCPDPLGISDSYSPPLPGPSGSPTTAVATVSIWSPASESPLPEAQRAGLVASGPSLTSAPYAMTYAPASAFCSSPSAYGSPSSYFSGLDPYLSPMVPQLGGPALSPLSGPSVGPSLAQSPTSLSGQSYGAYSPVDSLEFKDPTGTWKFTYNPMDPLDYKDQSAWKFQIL
# Summary of the method: as §1
# [10] = target: ETV1 (Homo sapiens, UniProt P50549 1-477); conditions: protein: recombinant; tags: N-terminal GST; dsDNA, one strand shown
# Sequence of ETV1 (P50549 whole entry): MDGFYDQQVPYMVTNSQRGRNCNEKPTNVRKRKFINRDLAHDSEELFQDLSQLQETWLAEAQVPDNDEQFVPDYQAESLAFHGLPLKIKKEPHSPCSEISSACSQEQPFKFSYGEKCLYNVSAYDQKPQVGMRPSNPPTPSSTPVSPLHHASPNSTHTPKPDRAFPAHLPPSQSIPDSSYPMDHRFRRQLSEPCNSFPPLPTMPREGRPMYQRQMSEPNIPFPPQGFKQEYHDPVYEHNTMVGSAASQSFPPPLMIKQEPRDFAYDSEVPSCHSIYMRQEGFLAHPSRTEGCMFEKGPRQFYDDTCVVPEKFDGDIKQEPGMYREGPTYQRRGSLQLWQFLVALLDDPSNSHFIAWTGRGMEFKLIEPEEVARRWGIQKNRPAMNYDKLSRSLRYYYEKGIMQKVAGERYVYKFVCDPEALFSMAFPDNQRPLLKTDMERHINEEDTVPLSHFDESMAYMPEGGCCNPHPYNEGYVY
# Summary of the method: as §1
# [11] = target: T6, ERF (Homo sapiens, UniProt P50548 1-548); conditions: protein: recombinant; tags: N-terminal GST; dsDNA, one strand shown
# T6 sequence: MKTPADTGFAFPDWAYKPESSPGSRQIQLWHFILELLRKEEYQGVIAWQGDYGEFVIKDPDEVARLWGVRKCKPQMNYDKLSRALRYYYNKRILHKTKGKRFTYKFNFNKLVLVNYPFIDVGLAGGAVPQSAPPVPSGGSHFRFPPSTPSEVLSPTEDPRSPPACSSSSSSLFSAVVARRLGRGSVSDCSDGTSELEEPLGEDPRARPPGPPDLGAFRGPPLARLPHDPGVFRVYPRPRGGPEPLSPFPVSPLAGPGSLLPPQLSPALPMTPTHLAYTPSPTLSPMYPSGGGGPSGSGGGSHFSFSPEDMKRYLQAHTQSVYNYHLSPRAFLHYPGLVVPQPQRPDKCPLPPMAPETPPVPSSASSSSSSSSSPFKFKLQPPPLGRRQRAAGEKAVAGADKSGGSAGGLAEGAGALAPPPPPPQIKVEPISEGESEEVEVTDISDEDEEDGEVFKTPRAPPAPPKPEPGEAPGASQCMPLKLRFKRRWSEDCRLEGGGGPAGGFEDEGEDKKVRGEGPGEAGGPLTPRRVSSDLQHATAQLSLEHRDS
# Summary of the method: as §1
# [12] = target: T7, ETV3L (Homo sapiens, UniProt Q6ZN32 1-361); conditions: protein: recombinant; tags: N-terminal GST; dsDNA, one strand shown
# T7 sequence: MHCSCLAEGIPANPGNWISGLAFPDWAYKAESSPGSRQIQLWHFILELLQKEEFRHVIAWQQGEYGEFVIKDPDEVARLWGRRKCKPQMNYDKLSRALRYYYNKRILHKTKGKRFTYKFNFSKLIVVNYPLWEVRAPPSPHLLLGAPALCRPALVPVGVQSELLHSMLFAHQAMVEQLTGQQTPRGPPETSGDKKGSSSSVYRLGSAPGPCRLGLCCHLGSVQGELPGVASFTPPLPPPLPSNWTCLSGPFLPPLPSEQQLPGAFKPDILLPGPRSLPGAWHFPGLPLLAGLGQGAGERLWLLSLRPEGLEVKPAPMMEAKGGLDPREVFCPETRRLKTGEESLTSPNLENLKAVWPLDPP
# Summary of the method: as §1
# [13] = target: T8, ETS2 (Homo sapiens, UniProt P15036 1-469); conditions: protein: recombinant; tags: N-terminal GST; dsDNA, one strand shown
# T8 sequence: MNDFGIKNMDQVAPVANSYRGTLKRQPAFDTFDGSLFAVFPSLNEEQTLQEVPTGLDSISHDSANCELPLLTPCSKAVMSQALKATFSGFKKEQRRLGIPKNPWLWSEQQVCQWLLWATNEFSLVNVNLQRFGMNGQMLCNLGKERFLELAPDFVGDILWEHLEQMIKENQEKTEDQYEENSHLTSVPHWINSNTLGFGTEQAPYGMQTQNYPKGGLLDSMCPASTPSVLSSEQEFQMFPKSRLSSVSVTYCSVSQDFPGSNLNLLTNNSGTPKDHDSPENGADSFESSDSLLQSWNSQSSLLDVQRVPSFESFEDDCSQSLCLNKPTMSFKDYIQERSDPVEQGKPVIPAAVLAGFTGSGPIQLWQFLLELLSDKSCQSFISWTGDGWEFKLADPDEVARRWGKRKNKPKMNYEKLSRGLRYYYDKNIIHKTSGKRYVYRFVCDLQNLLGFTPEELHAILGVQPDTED
# Summary of the method: as §1
# [14] = target: T9, SPDEF (Homo sapiens, UniProt O95238 1-335); conditions: protein: recombinant; tags: N-terminal GST; dsDNA, one strand shown
# T9 sequence: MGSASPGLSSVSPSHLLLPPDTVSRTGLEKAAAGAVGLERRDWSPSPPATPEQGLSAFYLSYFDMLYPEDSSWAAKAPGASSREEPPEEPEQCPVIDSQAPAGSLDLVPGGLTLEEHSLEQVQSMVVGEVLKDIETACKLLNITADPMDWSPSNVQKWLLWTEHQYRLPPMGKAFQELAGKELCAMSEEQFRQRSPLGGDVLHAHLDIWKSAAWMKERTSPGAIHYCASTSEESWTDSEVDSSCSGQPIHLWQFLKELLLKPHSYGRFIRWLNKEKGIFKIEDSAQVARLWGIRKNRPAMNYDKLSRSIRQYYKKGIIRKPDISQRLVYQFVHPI
# Summary of the method: as §1
# [15] = target: T10, ETV7 (Homo sapiens, UniProt Q9Y603 1-341); conditions: protein: recombinant; tags: N-terminal GST; dsDNA, one strand shown
# T10 sequence: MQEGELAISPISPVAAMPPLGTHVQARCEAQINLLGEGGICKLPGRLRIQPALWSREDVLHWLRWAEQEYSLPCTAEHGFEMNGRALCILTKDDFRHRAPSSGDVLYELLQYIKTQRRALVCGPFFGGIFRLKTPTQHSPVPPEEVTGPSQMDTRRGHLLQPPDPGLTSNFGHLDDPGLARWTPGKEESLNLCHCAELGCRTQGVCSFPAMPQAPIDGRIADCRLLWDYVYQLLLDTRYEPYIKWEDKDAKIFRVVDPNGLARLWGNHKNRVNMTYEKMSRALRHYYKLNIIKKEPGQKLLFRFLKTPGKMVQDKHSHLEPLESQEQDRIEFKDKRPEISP
# Summary of the method: as §1
# [16] = target: T11, ELF5 (Homo sapiens, UniProt Q9UKW6-2 1-255); conditions: protein: recombinant; tags: N-terminal GST; dsDNA, one strand shown
# T11 sequence: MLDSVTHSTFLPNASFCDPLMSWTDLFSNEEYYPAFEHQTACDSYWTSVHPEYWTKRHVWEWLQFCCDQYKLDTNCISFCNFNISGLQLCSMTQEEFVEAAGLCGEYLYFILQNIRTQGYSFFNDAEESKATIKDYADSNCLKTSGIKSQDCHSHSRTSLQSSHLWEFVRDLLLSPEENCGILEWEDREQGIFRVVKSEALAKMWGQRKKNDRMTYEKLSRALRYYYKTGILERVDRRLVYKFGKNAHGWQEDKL
# Summary of the method: as §1
# [17] = target: T12, ETV3 (Homo sapiens, UniProt P41162-2 1-143); conditions: protein: recombinant; tags: N-terminal GST; dsDNA, one strand shown
# T12 sequence: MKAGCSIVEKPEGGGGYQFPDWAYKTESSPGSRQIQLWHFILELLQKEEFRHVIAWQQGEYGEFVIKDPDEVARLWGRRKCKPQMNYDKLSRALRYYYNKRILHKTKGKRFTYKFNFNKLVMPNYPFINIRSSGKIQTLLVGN
# Summary of the method: as §1
# [18] = target: ETV6 (Homo sapiens, UniProt P41212 1-452); conditions: protein: recombinant; tags: N-terminal GST; dsDNA, one strand shown
# Sequence of ETV6 (P41212 whole entry): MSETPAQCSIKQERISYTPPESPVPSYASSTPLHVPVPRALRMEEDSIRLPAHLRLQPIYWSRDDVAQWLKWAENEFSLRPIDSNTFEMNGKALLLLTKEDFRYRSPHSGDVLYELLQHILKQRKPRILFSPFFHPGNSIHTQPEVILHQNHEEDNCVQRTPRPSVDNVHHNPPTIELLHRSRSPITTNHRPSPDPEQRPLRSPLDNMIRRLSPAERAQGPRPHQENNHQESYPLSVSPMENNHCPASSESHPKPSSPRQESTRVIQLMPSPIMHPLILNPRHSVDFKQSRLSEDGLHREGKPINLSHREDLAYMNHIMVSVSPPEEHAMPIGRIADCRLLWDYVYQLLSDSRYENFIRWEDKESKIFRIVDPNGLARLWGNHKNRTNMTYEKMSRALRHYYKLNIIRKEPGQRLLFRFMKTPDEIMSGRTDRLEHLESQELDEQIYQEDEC
# Summary of the method: as §1
sequence,measurement,setting,value
TCAATT,binding signal,[1],"1.16 fold enrichment (6-mer frequency, TF over GST control)"
same,binding signal,[2],"1.21 fold enrichment (6-mer frequency, TF over GST control)"
same,binding signal,[3],"1.1 fold enrichment (6-mer frequency, TF over GST control)"
same,binding signal,[4],"1.14 fold enrichment (6-mer frequency, TF over GST control)"
same,binding signal,[5],"1.18 fold enrichment (6-mer frequency, TF over GST control)"
same,binding signal,[6],"1.08 fold enrichment (6-mer frequency, TF over GST control)"
same,binding signal,[7],"1.24 fold enrichment (6-mer frequency, TF over GST control)"
same,binding signal,[8],"1.12 fold enrichment (6-mer frequency, TF over GST control)"
same,binding signal,[9],"1.17 fold enrichment (6-mer frequency, TF over GST control)"
same,binding signal,[10],"1.14 fold enrichment (6-mer frequency, TF over GST control)"
same,binding signal,[11],"1.13 fold enrichment (6-mer frequency, TF over GST control)"
same,binding signal,[12],"1.29 fold enrichment (6-mer frequency, TF over GST control)"
same,binding signal,[13],"1.17 fold enrichment (6-mer frequency, TF over GST control)"
same,binding signal,[14],"1.15 fold enrichment (6-mer frequency, TF over GST control)"
same,binding signal,[15],"1.12 fold enrichment (6-mer frequency, TF over GST control)"
same,binding signal,[16],"1.13 fold enrichment (6-mer frequency, TF over GST control)"
same,binding signal,[17],"1.21 fold enrichment (6-mer frequency, TF over GST control)"
same,binding signal,[18],"1.14 fold enrichment (6-mer frequency, TF over GST control)"
